# Publication PMC7862700, “An all-to-all approach to the identification of sequence-specific readers for epigenetic DNA modifications on cytosine”
# Assays:
# Assay in all cases: DAPPL (digital affinity profiling via proximity ligation, sequencing); 10 mM Tris-HCl pH 7.5, 50 mM NaCl, 1 mM DTT, 4% glycerol, room temperature, 30 min; GST-TFs on glutathione beads, 16-mer random dsDNA library, 0.1% formaldehyde crosslink after washing; high values mean tight binding
# Details in all cases: protein: recombinant; tags: N-terminal GST; dsDNA, one strand shown
# [1] = biological target: T1, ELK1 (Homo sapiens, UniProt P19419 1-428)
# T1 sequence: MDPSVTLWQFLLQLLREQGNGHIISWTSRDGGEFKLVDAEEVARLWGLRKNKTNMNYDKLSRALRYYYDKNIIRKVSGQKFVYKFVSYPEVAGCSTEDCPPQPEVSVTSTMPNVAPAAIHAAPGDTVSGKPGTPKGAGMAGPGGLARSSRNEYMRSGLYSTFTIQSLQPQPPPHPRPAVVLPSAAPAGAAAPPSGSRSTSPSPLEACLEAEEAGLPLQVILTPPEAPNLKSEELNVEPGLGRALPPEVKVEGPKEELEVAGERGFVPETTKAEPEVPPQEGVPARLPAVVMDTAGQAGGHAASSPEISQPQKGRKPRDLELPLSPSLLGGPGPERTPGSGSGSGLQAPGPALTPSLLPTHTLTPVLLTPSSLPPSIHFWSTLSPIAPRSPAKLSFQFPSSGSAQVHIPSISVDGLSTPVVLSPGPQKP
# Summary of the method: (§1)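 Pools were built from human transcription factors expressed in yeast as GST fusions, captured on glutathione beads and DNA-barcoded, along with a tag-only sample. Incubation with 200 nmole of a 16-mer random double-stranded DNA library lasted 30 min at room temperature in Tris/NaCl/DTT/glycerol buffer, and was followed by washing, 0.1% formaldehyde crosslinking, proximity ligation, PCR amplification and Illumina NextSeq500 sequencing. Binding signal is the quotient of each hexamer's read frequency for a factor and its frequency for the tag-only sample.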
# [2] = biological target: T2, GABPA (Homo sapiens, UniProt Q06546 1-454)
# T2 sequence: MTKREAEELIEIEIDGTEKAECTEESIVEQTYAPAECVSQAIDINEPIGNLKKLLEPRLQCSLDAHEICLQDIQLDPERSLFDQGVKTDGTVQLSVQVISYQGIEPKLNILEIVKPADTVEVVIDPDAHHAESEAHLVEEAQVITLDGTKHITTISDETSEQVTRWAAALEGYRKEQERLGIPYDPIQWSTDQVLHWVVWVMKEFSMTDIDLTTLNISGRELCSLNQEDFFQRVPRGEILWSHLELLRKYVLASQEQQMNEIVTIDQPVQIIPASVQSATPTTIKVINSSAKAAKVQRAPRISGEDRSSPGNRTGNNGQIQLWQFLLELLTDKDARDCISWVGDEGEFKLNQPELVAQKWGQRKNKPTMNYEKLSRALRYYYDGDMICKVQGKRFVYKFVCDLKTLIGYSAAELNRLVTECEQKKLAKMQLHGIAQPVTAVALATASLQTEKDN
# Summary of the method: as §1
# [3] = biological target: T3, ERG (Homo sapiens, UniProt P11308 1-479)
# T3 sequence: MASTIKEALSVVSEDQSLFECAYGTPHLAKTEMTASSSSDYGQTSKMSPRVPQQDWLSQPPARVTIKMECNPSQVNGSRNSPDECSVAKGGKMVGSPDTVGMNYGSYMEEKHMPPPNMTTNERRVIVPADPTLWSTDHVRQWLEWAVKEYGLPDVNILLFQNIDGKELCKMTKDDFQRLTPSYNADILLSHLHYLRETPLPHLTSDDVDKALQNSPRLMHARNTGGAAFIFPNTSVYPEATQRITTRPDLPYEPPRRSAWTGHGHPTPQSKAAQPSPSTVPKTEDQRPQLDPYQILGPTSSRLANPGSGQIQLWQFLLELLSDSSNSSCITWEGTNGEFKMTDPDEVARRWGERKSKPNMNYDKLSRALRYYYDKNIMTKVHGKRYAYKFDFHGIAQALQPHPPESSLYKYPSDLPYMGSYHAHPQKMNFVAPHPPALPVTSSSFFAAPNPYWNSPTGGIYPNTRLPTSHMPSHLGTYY
# Summary of the method: as §1
# [4] = biological target: ELF1 (Homo sapiens, UniProt P32519 1-619)
# Summary of the method: as §1
# [5] = biological target: T4, EHF (Homo sapiens, UniProt Q9NZC4 1-300)
# T4 sequence: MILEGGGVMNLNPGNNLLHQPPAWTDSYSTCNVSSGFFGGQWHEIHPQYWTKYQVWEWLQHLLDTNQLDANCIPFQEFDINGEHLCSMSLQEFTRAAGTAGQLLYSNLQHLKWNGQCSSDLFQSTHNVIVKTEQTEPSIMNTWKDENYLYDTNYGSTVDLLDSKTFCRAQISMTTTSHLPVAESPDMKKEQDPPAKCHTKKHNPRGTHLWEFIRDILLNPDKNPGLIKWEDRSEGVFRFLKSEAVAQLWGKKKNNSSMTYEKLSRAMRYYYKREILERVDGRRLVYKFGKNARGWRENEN
# Summary of the method: as §1
# [6] = biological target: SPIB (Homo sapiens, UniProt Q01892 1-262)
# Summary of the method: as §1
# [7] = biological target: T5, FEV (Homo sapiens, UniProt Q99581 1-238)
# T5 sequence: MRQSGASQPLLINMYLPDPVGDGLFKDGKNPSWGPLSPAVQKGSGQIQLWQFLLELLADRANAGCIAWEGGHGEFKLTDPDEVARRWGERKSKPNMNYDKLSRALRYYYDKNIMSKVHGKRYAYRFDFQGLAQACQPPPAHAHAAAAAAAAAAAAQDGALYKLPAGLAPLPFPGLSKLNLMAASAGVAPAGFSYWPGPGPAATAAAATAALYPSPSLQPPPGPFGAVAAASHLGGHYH
# Summary of the method: as §1
# [8] = biological target: ETV5 (Homo sapiens, UniProt P41161 1-510)
# Summary of the method: as §1
# [9] = biological target: ELF4 (Homo sapiens, UniProt Q99607 1-663)
# Summary of the method: as §1
# [10] = biological target: T6, ELK4 (Homo sapiens, UniProt P28324-2 1-405)
# T6 sequence: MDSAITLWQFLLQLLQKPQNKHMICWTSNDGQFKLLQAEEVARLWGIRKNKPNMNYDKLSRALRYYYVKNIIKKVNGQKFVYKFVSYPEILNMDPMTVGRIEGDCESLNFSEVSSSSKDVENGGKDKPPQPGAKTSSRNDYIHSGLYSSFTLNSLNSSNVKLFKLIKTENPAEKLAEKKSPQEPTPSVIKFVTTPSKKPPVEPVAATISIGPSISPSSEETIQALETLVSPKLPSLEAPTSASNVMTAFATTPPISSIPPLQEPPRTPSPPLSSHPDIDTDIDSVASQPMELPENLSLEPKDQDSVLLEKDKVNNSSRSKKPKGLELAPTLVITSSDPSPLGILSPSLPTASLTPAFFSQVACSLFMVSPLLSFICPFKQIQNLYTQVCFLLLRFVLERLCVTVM
# Summary of the method: as §1
# [11] = biological target: T7, ELF3 (Homo sapiens, UniProt P78545 1-371)
# T7 sequence: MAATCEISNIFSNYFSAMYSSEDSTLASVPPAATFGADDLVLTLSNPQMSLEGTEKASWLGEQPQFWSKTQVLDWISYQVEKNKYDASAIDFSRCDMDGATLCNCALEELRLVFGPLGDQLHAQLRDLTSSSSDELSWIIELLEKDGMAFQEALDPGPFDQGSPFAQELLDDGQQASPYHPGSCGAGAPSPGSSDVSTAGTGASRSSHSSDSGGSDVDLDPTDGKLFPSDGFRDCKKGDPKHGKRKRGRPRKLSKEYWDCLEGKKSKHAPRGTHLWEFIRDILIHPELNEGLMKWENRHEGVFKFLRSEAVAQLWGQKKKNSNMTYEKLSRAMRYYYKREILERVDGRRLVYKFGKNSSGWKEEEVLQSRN
# Summary of the method: as §1
# [12] = biological target: ETV1 (Homo sapiens, UniProt P50549 1-477)
# Summary of the method: as §1
# [13] = biological target: T8, ERF (Homo sapiens, UniProt P50548 1-548)
# T8 sequence: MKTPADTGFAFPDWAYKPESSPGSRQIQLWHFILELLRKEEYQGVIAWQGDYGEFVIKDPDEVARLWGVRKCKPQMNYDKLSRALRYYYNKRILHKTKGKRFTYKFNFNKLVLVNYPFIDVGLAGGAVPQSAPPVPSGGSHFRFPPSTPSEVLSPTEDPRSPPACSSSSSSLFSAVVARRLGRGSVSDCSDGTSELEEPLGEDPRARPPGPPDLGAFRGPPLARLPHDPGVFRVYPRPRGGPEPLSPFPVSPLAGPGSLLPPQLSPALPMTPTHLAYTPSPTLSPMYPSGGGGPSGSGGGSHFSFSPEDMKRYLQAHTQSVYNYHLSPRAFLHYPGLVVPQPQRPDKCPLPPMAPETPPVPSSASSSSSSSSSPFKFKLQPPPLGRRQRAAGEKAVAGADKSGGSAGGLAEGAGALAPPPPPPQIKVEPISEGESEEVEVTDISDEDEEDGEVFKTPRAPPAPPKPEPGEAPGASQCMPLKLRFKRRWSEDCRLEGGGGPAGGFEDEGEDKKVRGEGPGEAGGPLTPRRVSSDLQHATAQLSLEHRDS
# Summary of the method: as §1
# [14] = biological target: T9, ETV3L (Homo sapiens, UniProt Q6ZN32 1-361)
# T9 sequence: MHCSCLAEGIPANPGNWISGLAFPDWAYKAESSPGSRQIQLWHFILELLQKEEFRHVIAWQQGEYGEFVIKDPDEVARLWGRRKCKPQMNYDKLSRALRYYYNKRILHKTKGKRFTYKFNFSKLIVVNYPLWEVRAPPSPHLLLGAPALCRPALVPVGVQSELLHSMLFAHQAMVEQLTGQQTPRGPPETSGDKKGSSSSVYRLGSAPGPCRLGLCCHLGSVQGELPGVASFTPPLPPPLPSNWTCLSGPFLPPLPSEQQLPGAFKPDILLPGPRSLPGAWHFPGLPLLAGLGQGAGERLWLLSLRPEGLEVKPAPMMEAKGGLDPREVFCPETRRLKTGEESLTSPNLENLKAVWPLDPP
# Summary of the method: as §1
# [15] = biological target: T10, ETS2 (Homo sapiens, UniProt P15036 1-469)
# T10 sequence: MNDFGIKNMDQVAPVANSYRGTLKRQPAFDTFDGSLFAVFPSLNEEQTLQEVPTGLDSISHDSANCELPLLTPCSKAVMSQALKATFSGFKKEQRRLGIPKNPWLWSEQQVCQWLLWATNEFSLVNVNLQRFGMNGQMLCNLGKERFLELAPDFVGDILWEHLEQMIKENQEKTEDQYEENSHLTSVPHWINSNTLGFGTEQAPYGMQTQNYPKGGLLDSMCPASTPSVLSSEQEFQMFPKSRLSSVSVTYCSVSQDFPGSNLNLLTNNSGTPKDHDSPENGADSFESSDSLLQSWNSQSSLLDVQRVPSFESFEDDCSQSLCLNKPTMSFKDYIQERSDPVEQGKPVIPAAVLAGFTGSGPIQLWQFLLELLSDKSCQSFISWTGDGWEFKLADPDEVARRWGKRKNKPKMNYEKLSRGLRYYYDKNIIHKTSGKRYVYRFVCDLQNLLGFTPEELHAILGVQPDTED
# Summary of the method: as §1
# [16] = biological target: T11, SPDEF (Homo sapiens, UniProt O95238 1-335)
# T11 sequence: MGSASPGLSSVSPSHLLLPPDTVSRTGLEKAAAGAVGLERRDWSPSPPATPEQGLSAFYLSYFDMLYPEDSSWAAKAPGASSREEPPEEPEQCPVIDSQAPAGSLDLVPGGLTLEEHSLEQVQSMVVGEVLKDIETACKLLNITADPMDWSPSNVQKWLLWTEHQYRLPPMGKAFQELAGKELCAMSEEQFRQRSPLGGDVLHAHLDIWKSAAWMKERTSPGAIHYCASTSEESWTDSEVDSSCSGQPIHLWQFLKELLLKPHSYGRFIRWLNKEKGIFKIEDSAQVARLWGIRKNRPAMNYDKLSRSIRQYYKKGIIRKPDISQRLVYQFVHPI
# Summary of the method: as §1
# [17] = biological target: T12, ETV7 (Homo sapiens, UniProt Q9Y603 1-341)
# T12 sequence: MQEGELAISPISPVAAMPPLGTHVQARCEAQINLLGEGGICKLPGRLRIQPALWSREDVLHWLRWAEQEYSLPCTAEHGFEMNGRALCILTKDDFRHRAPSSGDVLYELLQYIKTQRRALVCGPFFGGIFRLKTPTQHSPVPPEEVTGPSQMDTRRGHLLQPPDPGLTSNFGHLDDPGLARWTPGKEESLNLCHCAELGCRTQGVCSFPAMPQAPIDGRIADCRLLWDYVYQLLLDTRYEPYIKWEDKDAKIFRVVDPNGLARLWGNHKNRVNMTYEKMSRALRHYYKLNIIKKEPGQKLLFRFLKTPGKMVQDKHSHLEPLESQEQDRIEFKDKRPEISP
# Summary of the method: as §1
# [18] = biological target: T13, ETV3 (Homo sapiens, UniProt P41162-2 1-143)
# T13 sequence: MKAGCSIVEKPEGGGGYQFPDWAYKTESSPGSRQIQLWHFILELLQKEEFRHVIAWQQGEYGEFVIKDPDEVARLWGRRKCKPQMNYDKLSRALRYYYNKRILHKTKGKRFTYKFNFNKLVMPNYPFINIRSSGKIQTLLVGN
# Summary of the method: as §1
# [19] = biological target: ETV6 (Homo sapiens, UniProt P41212 1-452)
# Summary of the method: as §1
# Chain of ETV1 (P50549 whole entry): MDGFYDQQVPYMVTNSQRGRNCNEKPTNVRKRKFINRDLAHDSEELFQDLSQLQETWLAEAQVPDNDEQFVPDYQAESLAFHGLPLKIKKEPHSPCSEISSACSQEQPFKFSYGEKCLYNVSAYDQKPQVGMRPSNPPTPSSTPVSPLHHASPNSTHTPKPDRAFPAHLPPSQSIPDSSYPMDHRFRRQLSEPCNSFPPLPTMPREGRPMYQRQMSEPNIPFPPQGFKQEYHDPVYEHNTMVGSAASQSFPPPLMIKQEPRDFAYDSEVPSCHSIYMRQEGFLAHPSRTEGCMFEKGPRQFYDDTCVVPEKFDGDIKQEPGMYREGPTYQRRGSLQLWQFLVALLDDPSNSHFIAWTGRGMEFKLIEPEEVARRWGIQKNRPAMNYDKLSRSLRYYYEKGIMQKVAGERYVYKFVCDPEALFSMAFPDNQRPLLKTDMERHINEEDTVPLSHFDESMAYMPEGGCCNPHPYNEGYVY
# Chain of SPIB (Q01892 whole entry): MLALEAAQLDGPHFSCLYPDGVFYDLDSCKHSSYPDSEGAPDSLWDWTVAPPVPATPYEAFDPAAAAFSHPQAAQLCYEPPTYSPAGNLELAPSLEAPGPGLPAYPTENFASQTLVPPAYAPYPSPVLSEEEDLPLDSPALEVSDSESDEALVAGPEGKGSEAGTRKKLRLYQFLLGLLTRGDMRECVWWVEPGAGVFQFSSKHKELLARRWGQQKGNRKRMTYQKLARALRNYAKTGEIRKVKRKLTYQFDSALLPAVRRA
# Chain of ELF4 (Q99607 whole entry): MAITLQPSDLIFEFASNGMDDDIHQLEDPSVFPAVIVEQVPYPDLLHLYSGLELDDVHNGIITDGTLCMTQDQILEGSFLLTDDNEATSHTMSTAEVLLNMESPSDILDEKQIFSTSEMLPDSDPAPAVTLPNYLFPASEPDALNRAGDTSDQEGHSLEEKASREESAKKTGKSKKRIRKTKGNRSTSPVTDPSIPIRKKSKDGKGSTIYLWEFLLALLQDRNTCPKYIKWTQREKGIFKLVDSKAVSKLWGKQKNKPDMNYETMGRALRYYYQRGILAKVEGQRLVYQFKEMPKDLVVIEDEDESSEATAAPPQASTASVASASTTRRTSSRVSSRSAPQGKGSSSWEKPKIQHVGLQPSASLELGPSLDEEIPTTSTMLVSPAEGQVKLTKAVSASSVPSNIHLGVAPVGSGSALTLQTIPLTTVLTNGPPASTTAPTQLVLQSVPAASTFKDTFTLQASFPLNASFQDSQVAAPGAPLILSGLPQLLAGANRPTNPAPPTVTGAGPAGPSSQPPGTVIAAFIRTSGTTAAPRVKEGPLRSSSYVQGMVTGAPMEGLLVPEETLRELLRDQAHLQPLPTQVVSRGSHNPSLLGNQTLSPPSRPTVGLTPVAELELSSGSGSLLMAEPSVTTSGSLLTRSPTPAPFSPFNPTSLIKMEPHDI
# Chain of ETV5 (P41161 whole entry): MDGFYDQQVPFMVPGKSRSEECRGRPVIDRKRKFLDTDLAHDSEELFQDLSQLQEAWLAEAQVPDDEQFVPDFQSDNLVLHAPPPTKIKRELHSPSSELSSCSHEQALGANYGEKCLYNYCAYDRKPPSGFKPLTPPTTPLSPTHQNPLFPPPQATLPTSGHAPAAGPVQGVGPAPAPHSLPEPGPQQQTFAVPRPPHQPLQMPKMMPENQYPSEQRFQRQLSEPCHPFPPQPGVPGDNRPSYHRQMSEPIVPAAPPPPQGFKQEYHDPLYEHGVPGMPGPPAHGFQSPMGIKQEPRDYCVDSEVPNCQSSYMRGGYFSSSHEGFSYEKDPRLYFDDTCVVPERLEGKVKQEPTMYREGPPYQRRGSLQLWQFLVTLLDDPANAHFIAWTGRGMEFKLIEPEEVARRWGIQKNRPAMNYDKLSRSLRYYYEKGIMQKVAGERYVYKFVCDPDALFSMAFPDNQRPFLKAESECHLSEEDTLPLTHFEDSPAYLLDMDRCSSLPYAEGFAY
# Chain of ELF1 (P32519 whole entry): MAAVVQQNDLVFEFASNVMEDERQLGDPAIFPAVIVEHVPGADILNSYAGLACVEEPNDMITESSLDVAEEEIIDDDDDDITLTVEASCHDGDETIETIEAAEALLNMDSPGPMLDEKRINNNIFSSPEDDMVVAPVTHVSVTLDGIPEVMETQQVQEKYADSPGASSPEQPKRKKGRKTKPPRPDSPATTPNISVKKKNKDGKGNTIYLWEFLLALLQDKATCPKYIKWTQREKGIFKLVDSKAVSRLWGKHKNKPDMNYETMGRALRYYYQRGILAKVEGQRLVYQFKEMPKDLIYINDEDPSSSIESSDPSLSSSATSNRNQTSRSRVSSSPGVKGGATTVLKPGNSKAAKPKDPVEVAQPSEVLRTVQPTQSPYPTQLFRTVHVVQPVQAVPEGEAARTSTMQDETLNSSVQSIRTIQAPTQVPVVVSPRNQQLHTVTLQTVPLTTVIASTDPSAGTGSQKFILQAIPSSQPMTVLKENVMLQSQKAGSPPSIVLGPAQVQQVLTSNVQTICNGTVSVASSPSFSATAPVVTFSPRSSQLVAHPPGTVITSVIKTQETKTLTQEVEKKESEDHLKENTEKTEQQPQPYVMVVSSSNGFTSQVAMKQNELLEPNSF
# Chain of ETV6 (P41212 whole entry): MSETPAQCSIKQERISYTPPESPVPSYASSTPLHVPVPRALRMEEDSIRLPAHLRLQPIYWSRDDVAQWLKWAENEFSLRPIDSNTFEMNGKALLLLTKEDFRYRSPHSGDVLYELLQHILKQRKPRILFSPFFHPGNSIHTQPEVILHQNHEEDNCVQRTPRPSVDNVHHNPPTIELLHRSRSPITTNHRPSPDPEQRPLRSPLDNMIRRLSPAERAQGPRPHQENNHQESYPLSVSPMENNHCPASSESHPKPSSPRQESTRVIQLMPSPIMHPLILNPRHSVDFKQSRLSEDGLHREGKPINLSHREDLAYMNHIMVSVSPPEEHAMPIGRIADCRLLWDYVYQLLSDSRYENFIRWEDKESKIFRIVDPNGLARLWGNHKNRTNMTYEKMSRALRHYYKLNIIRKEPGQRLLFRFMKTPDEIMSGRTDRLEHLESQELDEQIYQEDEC
sequence,measurement,setting,value
CACAGC,binding signal,[1],"1.09 fold enrichment (6-mer frequency, TF over GST control)"
same,binding signal,[2],"1.02 fold enrichment (6-mer frequency, TF over GST control)"
same,binding signal,[3],"1.03 fold enrichment (6-mer frequency, TF over GST control)"
same,binding signal,[4],"1.11 fold enrichment (6-mer frequency, TF over GST control)"
same,binding signal,[5],"1.02 fold enrichment (6-mer frequency, TF over GST control)"
same,binding signal,[6],"1.05 fold enrichment (6-mer frequency, TF over GST control)"
same,binding signal,[7],"1.03 fold enrichment (6-mer frequency, TF over GST control)"
same,binding signal,[8],"1.01 fold enrichment (6-mer frequency, TF over GST control)"
same,binding signal,[9],"1.08 fold enrichment (6-mer frequency, TF over GST control)"
same,binding signal,[10],"1.04 fold enrichment (6-mer frequency, TF over GST control)"
same,binding signal,[11],"1.04 fold enrichment (6-mer frequency, TF over GST control)"
same,binding signal,[12],"1.1 fold enrichment (6-mer frequency, TF over GST control)"
same,binding signal,[13],"1.07 fold enrichment (6-mer frequency, TF over GST control)"
same,binding signal,[14],"1.17 fold enrichment (6-mer frequency, TF over GST control)"
same,binding signal,[15],"1.01 fold enrichment (6-mer frequency, TF over GST control)"
same,binding signal,[16],"1.03 fold enrichment (6-mer frequency, TF over GST control)"
same,binding signal,[17],"1.12 fold enrichment (6-mer frequency, TF over GST control)"
same,binding signal,[18],"1.05 fold enrichment (6-mer frequency, TF over GST control)"
same,binding signal,[19],"1.01 fold enrichment (6-mer frequency, TF over GST control)"
